Most compounds without a hit are left out; they make up all but 8% or so of the library.
KB-V1 MDR tox: kills drug-selected multidrug resistant KB-V1 cells; KB-V1 MDR cells viability, CellTiter-Glo, 72 h; Potency, µM (doses to about 46.1 µM), hits mostly cytotoxic; 3.4% of 400,000 active; further: on the % scale 0 is the no-effect control and ±100 the full control effect; nearly all actives have a fitted effect of over 60% in size
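In this primary screen, KB-V1 cells overexpressing P-gp are incubated with library compounds (lowest to highest concentration) for 72 h at 37 degrees C before a luminescent ATP viability read.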
HT1080 IDH1KD tx: toxicity to HT-1080 IDH1 knockdown cells (counter line). HT-1080 IDH1 knockdown viability, ATP luminescence, 48 h. Potency, µM (doses to about 46.1 µM), for inactives: top-dose activity, negative = toxicity, actives largely listed as cytotoxic. 2% of 360,000 active;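 further: 0% = DMSO wells and -100% = cell-free medium wells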
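Luminescent ATP read-out (CellTiter-Glo, 10 min at room temperature) after 48 h compound exposure at 37 °C gave viability of IDH1-knockdown HT-1080 cells. Activity was normalised to DMSO and cell-free wells, then fitted as concentration-response curves.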
MCF10A rereplic: induces DNA re-replication in MCF 10a normal breast cells; MCF 10A DNA re-replication, Hoechst nuclear intensity, 48 h; Potency, µM (series often up to 46.1 µM), inactives show at the highest dose activity, positive = re-replication, most hits filed as activators; 2.9% of 350,000 active; AID 624296; further: % of control where 0% means no effect; nearly all actives have a fitted effect of over 50% in size
HT1080NT lethal: kills 2HG-producing HT-1080-NT fibrosarcoma cells. HT-1080-NT fibrosarcoma viability, CellTiter-Glo ATP luminescence, 48 h. Potency, µM (series often up to 46.1 µM), for the others: at the highest dose activity, negative = less viability, hits mostly cytotoxic. 1.6% of 360,000 active. AID 686970;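 further: NT is the 2HG producing partner of a matched IDH1 knockdown line; 0% = DMSO-treated cells and -100% = media-only wells without cells; nearly all actives have a fitted effect of over 55% in size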
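Toxicity toward the 2HG-producing NT line was scored as %Activity, normalised to DMSO and no-cell wells, from CellTiter-Glo luminescence after 48 hours' treatment.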
SW480 rerep: inducers of DNA re-replication in SW480 colon cancer cells; SW480 DNA re-replication, Hoechst DNA content imaging, 48 h; Potency, µM (series often up to 46.1 µM), without a hit: at the highest dose re-replication activation, usual class: activators; 1.8% of 340,000 active; further: % of control where 0% means no effect; nearly all actives have a fitted effect of over 55% in size
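Per well, 250 cells were exposed to pinned compound for 48 hr. Nuclear DNA was visualised with Hoechst (40 min, 37 C) and total object intensity recorded by fluorescence scanning.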
KB-3-1 cytotox: KB-3-1 parental cell cytotoxicity; 1.4% of 400,000 active; KB-3-1 viability, CellTiter-Glo ATP luminescence, 72 h; AID 1347075; Potency, µM (doses to about 46.1 µM), actives largely listed as cytotoxic; further: on the % scale 0 is the no-effect control and ±100 the full control effect; nearly all actives have a fitted effect of over 60% in size
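KB-3-1 cells, DMEM (no phenol red) + 10% FBS; compound by pin transfer, 72 h, 37 °C. Readout: CellTiter-Glo luminescence after 10 min. Data normalized, curve-fitted.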
* = called active by the depositor; i = inactive; ? = inconclusive; · = not tested or not shown; [ ] = another dose, or the depositor's remark. The call rests on the fitted dose curve; in most records, active means well fitted curve in the direction sought with a large enough effect; inconclusive means small, poorly fitted or top-dose-only effect, or another doubt; inactive means no such curve, though single readings can be large; an effect the other way counts as inactive or inconclusive. Potency means the concentration at half of the fitted maximal effect.

SMILES | KB-V1 MDR tox | HT1080 IDH1KD tx | MCF10A rereplic | HT1080NT lethal | SW480 rerep | KB-3-1 cytotox
COc1cc([C@H]2c3cc4c(cc3[C@@H](O[C@H]3O[C@H]5CO[C@@H](C)O[C@H]5[C@@H](O)[C@@H]3O)[C@@H]3COC(=O)[C@H]23)OCO4)cc(OC)c1O | · | · | ? | · | 1.5µM* | ·
O=C1C=CC(=O)N1c1ccccc1N1C(=O)C=CC1=O | 26µM* | 5.8µM* | ? | 6.5µM* | 2.3µM* | ?
CCn1c(=O)c2cc(C(=O)N(C)c3cc(C)ccc3OC)sc2c2ccccc21 | 23µM* | -2% | ? | -7% | ? | i
CCOC(=O)c1cccc(NC(=O)C2CCN(S(=O)(=O)c3c(C)noc3/C=C/c3ccc(C)cc3)CC2)c1 | i | · | · | · | · | ?
COc1ccc(C(=O)c2sc(Nc3cccc(OC)c3)c(C(=O)Nc3cccc(C)c3C)c2N)cc1 | ? | ? | 1.5µM* | ? | ? | ?
CC1CCN(c2nc(Cl)nc(Nc3ccc([N+](=O)[O-])cc3)n2)CC1 | i | 4% | 5.2µM* | 0% | -3% | i
Cc1ccc(C(=O)NC(=S)Nc2cc(C(F)(F)F)ccc2Cl)cc1 | i | ? | 9.2µM* | ? | ? | i
CCCCOC(=O)c1ccc(NC(=O)c2ccc3c(c2)CCCN3S(C)(=O)=O)cc1 | ? | · | · | · | · | i
COc1ccccc1Cn1c(/C=C/c2ccccc2)nc2ccccc21 | 5.2µM* | -21% | ? | -17% | ? | 16µM*
COc1ccc(N2CCN(C(=O)c3ccc(CS(=O)c4cccc(C)c4)o3)CC2)cc1 (configuration not stated) | i | ? | ? | ? | 5.8µM* | ?
CCCCn1c(N)c(N(CC)C(=O)c2cccc(OC)c2)c(=O)[nH]c1=O | i | -5% | 4% | 6% | 7% | i
COc1ccc(CNC(=O)CSc2nnc3c(n2)[nH]c2ccccc23)cc1 | i | 1% | -6% | 2% | -1% | i
O=C(c1ccccc1Cl)N1CCC(c2nc3ccccc3s2)CC1 | 13µM* | · | · | · | · | i
Oc1c(C(Nc2ccccn2)c2ccccn2)ccc2cccnc12 (configuration not stated) | 5.8µM* | 8.2µM* | ? | ? | ? | 15µM*
O=C(NCCc1ccccc1)c1ccccc1Cl | i | 9% | 8% | 7% | -4% | i
CC(CCc1ccccc1)NC(=O)C(=O)N1CCOCC1 (configuration not stated) | i | 7% | 2% | 6% | 0% | i
Cc1ccc(-c2nn(-c3ccccc3)cc2C=C2C(=O)CC(C)(C)CC2=O)cc1 | 18µM* | ? | ? | -29% | -8%[9.22 µM] | ?
O=[N+]([O-])c1cc(C(F)(F)F)cc([N+](=O)[O-])c1NCCCNc1ccc([N+](=O)[O-])c2cccnc12 | 10µM* | 2% | -3% | -10% | ? | i
Cc1nc(NC(=O)/C=C/c2ccccc2)sc1C(=O)NCCO | i | 4% | 0% | 0% | -3% | i
COc1cccc(NC(=O)c2sc3nc(N4CCOCC4)c4c(c3c2N)CCCC4)c1 | i | -4% | 2.3µM* | 0% | 8% | i
CC(CC(=O)c1cccs1)CC(=O)c1cccs1 | i | -10% | 18µM* | 4% | 16µM* | i
COCCNC(=S)NN=C1CCCCC1 | i | -13% | 3% | -15% | 18µM* | i
C/C(=N/NC(=O)CNC(=O)C1COc2ccccc2O1)c1ccc([N+](=O)[O-])cc1 (configuration not stated) | i | -1% | -32% | -14% | -5% | i
Oc1ccc(Br)cc1-c1nc2cnccn2c1NC1CCCC1 | 23µM* | -13% | ? | -13% | ? | ?
COc1ccc(NC(=O)c2cc(C(C)C)on2)cc1OC | 21µM* | -2% | 21% | 13% | -2% | i
SMILES | KB-V1 MDR tox | HT1080 IDH1KD tx | MCF10A rereplic | HT1080NT lethal | SW480 rerep | KB-3-1 cytotox
C/C(=N\NC(=O)C12CCC(C)(C(=O)O1)C2(C)C)c1ccccc1O (configuration not stated) | ? | ? | ? | ? | 3.7µM* | ?
N#CCc1nn(-c2ccc(F)cc2)c(N)c1C#N | i | 1% | 14% | -6% | -2% | i
O=S(=O)(Nc1ccc(S(=O)(=O)Nc2ccccc2)cc1)c1ccccc1 | i | 4% | 22% | 13% | 2% | i
Cc1nn(-c2ccccc2)c(C)c1/C=N/NC(=O)c1cc(C2CC2)[nH]n1 | i | 0% | -4% | -5% | 0% | i
Cc1ccc(CN2CCN(/N=C/c3ccc(C(=O)O)cc3)CC2)c(C)c1 | i | -21% | 0% | -6% | -18% | i
CC1=NN(C(N)=S)C(=O)C1N=Nc1c(C)cc(C)cc1C (configuration not stated) | ? | 3% | ? | 11% | -13% | 4.6µM*
CCOC(=O)c1ccc(NS(=O)(=O)c2ccc3c(c2)CCN3C(=O)CC)cc1 | i | · | · | · | · | i
C(=C\c1nnc2c3ccccc3ncn12)/c1ccccc1 | 5.2µM* | 5.8µM* | 6.5µM* | ? | ? | 12µM*
Cc1ccc(NC(=O)N2CCC3(CC2)Oc2ccccc2C(=O)N3Cc2ccc(F)cc2)cc1 | i | · | · | · | · | i
Cc1ccc(C)c(CSCc2nc3ccccc3[nH]2)c1 | i | 0% | 18µM* | 4% | 2% | i
CCc1ccc(C(=O)C(C)OC(=O)Cc2n[nH]c(=O)c3ccccc23)cc1 (configuration not stated) | ? | 13µM* | 15µM* | ? | ? | 9.2µM*
CN(c1ccccc1)S(=O)(=O)c1ccc(NC(=O)c2cc(=O)c3ccccc3o2)cc1 | i | · | · | · | · | i
N#Cc1cc(-c2ccc(Cl)cc2)cnc1Sc1ccc(F)cc1 | i | 1% | 15µM* | 14% | 9% | i
CN(C)/C(CN1CCOCC1)=C1\N=C(c2ccccc2)OC1=O | 16µM* | 7% | -4% | 3% | -7% | i
CCC(=O)Nc1ccc(CC)cc1-c1nc2ccccc2n(Cc2ccccc2)c1=O | i | · | · | · | · | i
CC(=O)Nc1ccc(C(=O)Nc2ccc(S(=O)(=O)Nc3nccc(C)n3)cc2)cc1 | ? | 3% | -3% | 7% | ? | i
CCC(C)NCCOCCOc1cc(C)c(Cl)c(C)c1 (configuration not stated) | ? | 21µM* | ? | 21µM* | ? | ?

From PubChem
